# Data reported in PubChem BioAssay (NCATS).
# Records with an inconclusive call do not appear. Where a call stands in place of a potency, no number is given. Activity calls are given as the source filed them. Unless noted, the call rests on the fitted dose curve; in most records, active means well fitted curve in the direction sought with a large enough effect; inconclusive means small, poorly fitted or top-dose-only effect, or another doubt; inactive means no such curve, though single readings can be large; an effect the other way counts as inactive or inconclusive.
# How the values were obtained:
# [1] = AP1 Signaling Pathway (AID 357; active means well fitted curve in either direction with a large enough effect, not every such curve was filed as active;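 further: ME-180 reporter cells stimulated with EGF at its EC50 level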)
# Procedure, shortened: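 Cells are seeded overnight, exposed to compound titrations and an EC50 level of EGF for 5 hours at 37 °C, then loaded with CCF4 dye for 2.5 hours. Beta-lactamase activity under the AP-1 element is read as a blue/green ratio.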
# [2] = NFAT Signaling Pathway (AID 444; active means well fitted curve in either direction with a large enough effect, not every such curve was filed as active;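 further: carbachol stimulus at about its EC50 of 1 µM final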); conditions: Jurkat NFAT-bla M1, carbachol, beta-lactamase ratio, 5 h; at 38 µM (top of the series)
# Procedure, shortened: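 Jurkat cells carrying an NFAT-driven β-lactamase reporter and co-transfected muscarinic M1 receptor were treated with compound plus carbachol (1 uM final, an EC50 level) for 5 h at 37 °C. CCF4 loading followed for 1 h at RT; 460/530 nm ratio gave %activity.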
# [3] = Stat Signaling Pathway (AID 446; active means well fitted curve in either direction with a large enough effect, not every such curve was filed as active;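 further: ME-180 cervical cancer cells given 40 pM IL-6 alongside compound; SIE-controlled beta-lactamase reporter measured as 460/530 nm FRET emission ratio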)
# Procedure, shortened: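 Overnight-plated ME-180 cells bearing a STAT Inducible Element beta-lactamase reporter; 5 h co-exposure to compound and 40 pM IL-6; values normalized to 300 pM IL-6 and 125 nM JAK inhibitor controls.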
# [4] = target: Glucocorticoid receptor (Homo sapiens) (UniProt P04150); assay: GR-GFP Redistribution (AID 450;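 active means compounds whose dose series gives a full or clear partial fitted curve of increased nuclear translocation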; further: potency means the concentration at half of the fitted maximal effect); conditions: U2OS GR-GFP nuclear translocation, laser cytometry, 2 h
# [5] = target: Glucocorticoid receptor (Homo sapiens) (UniProt P04150); assay: GR-EFC Redistribution (AID 451; calls by dose curve; further: potency means the concentration at half of the fitted maximal effect); conditions: CHO-K1 GR-EFC translocation, beta-gal luminescence, 2 h
# Procedure, shortened: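 CHO-K1 cells stably expressing nuclear-localized β-gal enzyme acceptor and GR fused C-terminally to the enzyme donor fragment; ligand-driven nuclear translocation restores β-gal by complementation. Compounds titrated up to 46 uM final, 2 h at 37 °C; luminescence read.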
# [6] = target: Mitogen-activated protein kinase 10 (Mus musculus) (UniProt Q61831); assay: JNK3 AlphaScreen Assay (AID 530; active means well fitted curve in either direction with a large enough effect, not every such curve was filed as active;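 further: kinase came from lysate of stimulated human HepG2 cells; signal reports phosphorylation of biotinylated GST-cJun 1-79 at Ser73 with 10 µM ATP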)
# Procedure, shortened: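 Biotinylated GST-cJun(1-79) served as substrate for JNK3 in HepG2 lysates stimulated with IL-1beta and TNF-alpha. ATP was 10 uM final, pH 7.6. Ser73 phosphorylation was quantified by AlphaScreen (680 nm excitation).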
# [7] = target: 3',5'-cyclic-AMP phosphodiesterase 4B (Homo sapiens) (UniProt Q07343); assay: qHTS Assay for Inhibitors of PDE-IV (AID 607; active means well fitted activation curve with a large enough effect in the main read-out, with a control signal flat, not every such curve was filed as active)
# Procedure, shortened: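 Live HEK293 cells with a modified cyclic nucleotide-gated (CNG) channel report intracellular cAMP via membrane-potential dye fluorescence (ex 535/em 590 nm). Endogenous PDE-IV was targeted. Compounds were tested at up to 22.9 uM final; RO 20-1724 100 uM served as control.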
# [8] = target: Guanine nucleotide-binding protein G(i) subunit alpha-1 (Homo sapiens) (UniProt P63096); assay: qHTS Assay for Inhibitors of RGS12 GoLoco Motif Activity (Green Fluorophore) (AID 879);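 further: negative values mean loss of peptide binding seen as reduced polarization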
# Procedure, shortened: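 A drop in FITC polarization marked displacement of the FITC-tagged RGS12 GoLoco peptide (10 nM) from Gαi1 (50 nM). Compounds were incubated 10 min at room temperature in Tris pH 7.5 buffer containing 150 mM NaCl, 0.1 mM GDP and 0.05% NP40; unlabeled peptide titration served as control.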
# [9] = target: Cytochrome P450 3A4 (Homo sapiens) (UniProt P08684); assay: qHTS Assay for Inhibitors and Substrates of Cytochrome P450 3A4 (AID 884); further: nearly all actives have a fitted effect of over 50% in size
# Procedure, shortened: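 Luminescent readout of luciferin produced by CYP3A4 (20 nM) dealkylation of Luciferin-PPXE, 25 uM (its KM). NADPH-driven reaction ran 60 min at RT after 10 min compound preincubation; data scaled to 57 uM ketoconazole as 100% inhibition.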
# [10] = target: Cytochrome P450 2D6 (Homo sapiens) (UniProt P10635); assay: qHTS Assay for Inhibitors and Substrates of Cytochrome P450 2D6 (AID 891);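 further: luciferin methyl ether substrate demethylated by CYP2D6 with NADPH regeneration; nearly all actives have a fitted effect of over 60% in size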
# Procedure, shortened: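 Luminescent read-out of luciferin formed by 5 nM human CYP2D6 demethylating 30 uM Luciferin-ME EGE (Km level) over 60 min at room temperature after NADPH regeneration addition. Data normalized to full inhibition by 1.43 uM quinidine.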
# [11] = target: Cytochrome P450 2C19 (Homo sapiens) (UniProt P33261); assay: qHTS Assay for Inhibitors and Substrates of Cytochrome P450 2C19 (AID 899); further: nearly all actives have a fitted effect of over 60% in size
# Procedure, shortened: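 In 50mM KPO4, the reaction held 5nM enzyme and KM-level (10uM) Luciferin-H EGE; it ran 60 min at 37C after NADPH regeneration and a 10 min compound preincubation. Luminescence values were scaled to 57uM ketoconazole as complete inhibition.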
# [12] = qHTS Assay for Identification of Small Molecule Agonists for Thrombopoietin (TPO) Signaling Pathway (AID 917)
# Procedure, shortened: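 Quantitative HTS for pathway activators: compounds were pin-transferred onto IL-3-starved Ba/F3 cells expressing human TPO receptor, TPO was added at its EC50 (26 pM final), and after 24 hrs at 37 C reporter luciferase was measured.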
# [13] = Confirmation and Secondary Assay for Modulators of Hemoglobin Beta Chain Splicing at IVS2 705 locus (AID 930);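 further: HeLa cells stably expressing the EGFP-705 splicing reporter; GFP fluorescence per well restored by corrected splicing of the IVS2-705 intron in EGFP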
# Procedure, shortened: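 Stable HeLa line with EGFP disrupted by mutant beta-globin intron 2 (705). Overnight attachment, then 2 days of compound at 37C, 5% CO2. Signal: peak GFP intensity summed over objects 5-250 µm.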
# [14] = target: Muscarinic acetylcholine receptor M1 (Rattus norvegicus) (UniProt P08482); assay: qHTS Assay for Antagonists of Acetylcholine Muscarinic M1 Receptor: Kinetic Measurement of Intracellular Calcium Response (AID 943);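 further: Fluo-4 calcium signal as peak divided by basal fluorescence over 4 min; nearly all actives have a fitted effect of over 75% in size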
# Procedure, shortened: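 Quantitative HTS in CHO-M1 (rat receptor) cells: 10 min compound exposure ahead of 100 nM carbachol, Fluo-4 fluorescence followed 4 min, value expressed as peak-to-basal ratio.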
# [15] = target: Muscarinic acetylcholine receptor M1 (Rattus norvegicus) (UniProt P08482); assay: qHTS Assay for Antagonists of Acetylcholine Muscarinic M1 Receptor: Measurement of IP-One Response (AID 944); further: nearly all actives have a fitted effect of over 75% in size
# Procedure, shortened: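 Antagonism was measured as loss of carbachol-driven (EC80) IP1 accumulation in CHO cells carrying rat M1, using a homogeneous IP-One TR-FRET kit read at 620 and 665 nm.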
# [16] = target: Pyruvate kinase (Leishmania mexicana) (UniProt Q27686); assay: qHTS Validation Assay for Inhibitors of Leishmania Mexicana Pyruvate Kinase (AID 945)
# Procedure, shortened: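 Mutant LmPYK (E451W), 0.2 nM, plus 0.5 mM PEP and 0.1 mM ADP in 50 mM imidazole pH 7.2 containing 0.01% Tween 20 and 0.05% BSA. Incubated 1 h at room temperature; luminescence via PKLight, normalized to DMSO.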
# [17] = target: Alpha-galactosidase (Coffea arabica) (UniProt Q42656); assay: Counterscreen for Glucocerebrosidase Inhibitors: qHTS Assay for Coffee Bean alpha-Galactosidase at pH 4.5 (AID 957)
# Procedure, shortened: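 Quantitative HTS of compounds (0.7 nM to 77 uM) against coffee bean alpha-galactosidase at pH 4.5, measuring 4-methylumbelliferone fluorescence released from 80 uM substrate.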
# [18] = target: Alpha-galactosidase A (Homo sapiens) (UniProt P06280); assay: Counterscreen for Glucocerebrosidase Inhibitors: qHTS Assay for Human alpha-Galactosidase at pH 4.5 (AID 992)
# Procedure, shortened: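 Each compound is preincubated briefly with 2 nM enzyme before substrate addition (80 uM); plates then sit 20 min at ambient temperature, are quenched with 1M NaOH/1M glycine, and read fluorometrically.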
# [19] = target: alpha-glucosidase (Oryza sativa, rice) (UniProt Q653V4); assay: Counterscreen for Glucocerebrosidase Inhibitors: qHTS Assay for Rice alpha-Glucosidase at pH 5.0 (AID 997)
# Procedure, shortened: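 Endpoint fluorogenic assay at pH 5.0: compounds (0.7 nM to 77 uM) titrated against 4 nM rice enzyme and 400 uM 4-MU-alpha-glucoside for 20 min at room temperature; NaOH/glycine stop, read ex 365/em 440 nm, Hill-fitted AC50.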
# [20] = target: Alpha-galactosidase (Coffea arabica) (UniProt Q42656); assay: Counterscreen for Glucocerebrosidase Inhibitors: qHTS Assay for Coffee Bean alpha-Galactosidase at pH 5.9 (AID 998)
# Procedure, shortened: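 In 50 mM citric acid pH 5.9 with 0.005% Tween-20, coffee bean enzyme hydrolyses 80 uM 4-MU alpha-D-galactopyranoside over 20 min at RT. Activity is normalized to controls; AC50 comes from Hill-modelled concentration-response data.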
# [21] = qHTS Assay for Lipid Storage Modulators (AID 1519; calls by dose curve); conditions: Drosophila S3 cells, BODIPY lipid droplet/cell ratio, laser cytometry, cells loaded with oleic acid
# Procedure, shortened: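 Cells seeded at 5,000 per well were treated with compounds over a concentration series and loaded with oleic acid (400 uM, as added). Lipid droplet fluorescence (488 nm excitation, 500-530 nm channel) was read by laser-scanning cytometry and normalized to 20 uM Triacsin C.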
# [22] = target: DNA dC->dU-editing enzyme APOBEC-3G (Homo sapiens) (UniProt Q9HC16); assay: qHTS for inhibitors of Vif-A3G interactions: Validation (AID 588379)
# Procedure, shortened: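 Yellow fluorescence (Ex 488, Em 500-530) of Vif-coexpressing HeLa A3G-eYFP cells, scanned by Acumen cytometer, reports blocked A3G degradation. Cells plated at 700/well overnight at 37 deg C before compound addition, then a further overnight compound incubation at 37 deg C.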
# [23] = test system: Zika virus NS2B-NS3 protease; assay: Primary screen GU AMC qHTS for Zika virus inhibitors (AID 1347154); further: nearly all actives have a fitted effect of over 70% in size
# Procedure, shortened: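 Unlinked Zika NS2B hydrophilic domain/NS3 protease domain noncovalent complex (25 nM final) in 10 mM Tris-HCl pH 8.0, 0.01% Tween 20, with AMC peptide substrate. Fluorescence (ex 340, em 450 nm) change over 15 min, room temperature; percent inhibition fitted to 4-parameter Hill equation.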
# [24] = Primary qHTS for small molecule stabilizers of the endoplasmic reticulum resident proteome: Secreted ER Calcium Modulated Protein (SERCaMP) assay (AID 1508630)
# Procedure, shortened: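 The SH-SY5Y reporter protocol was run at 3 concentrations up to 38.3 uM (primary) or 11 concentrations (follow-up): 16 h compound, 100 nM thapsigargin for 4 h, then extracellular luciferase luminescence.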
# Sequence of Glucocorticoid receptor (Homo sapiens) (P04150 whole entry, looked up, the tested form may be a part): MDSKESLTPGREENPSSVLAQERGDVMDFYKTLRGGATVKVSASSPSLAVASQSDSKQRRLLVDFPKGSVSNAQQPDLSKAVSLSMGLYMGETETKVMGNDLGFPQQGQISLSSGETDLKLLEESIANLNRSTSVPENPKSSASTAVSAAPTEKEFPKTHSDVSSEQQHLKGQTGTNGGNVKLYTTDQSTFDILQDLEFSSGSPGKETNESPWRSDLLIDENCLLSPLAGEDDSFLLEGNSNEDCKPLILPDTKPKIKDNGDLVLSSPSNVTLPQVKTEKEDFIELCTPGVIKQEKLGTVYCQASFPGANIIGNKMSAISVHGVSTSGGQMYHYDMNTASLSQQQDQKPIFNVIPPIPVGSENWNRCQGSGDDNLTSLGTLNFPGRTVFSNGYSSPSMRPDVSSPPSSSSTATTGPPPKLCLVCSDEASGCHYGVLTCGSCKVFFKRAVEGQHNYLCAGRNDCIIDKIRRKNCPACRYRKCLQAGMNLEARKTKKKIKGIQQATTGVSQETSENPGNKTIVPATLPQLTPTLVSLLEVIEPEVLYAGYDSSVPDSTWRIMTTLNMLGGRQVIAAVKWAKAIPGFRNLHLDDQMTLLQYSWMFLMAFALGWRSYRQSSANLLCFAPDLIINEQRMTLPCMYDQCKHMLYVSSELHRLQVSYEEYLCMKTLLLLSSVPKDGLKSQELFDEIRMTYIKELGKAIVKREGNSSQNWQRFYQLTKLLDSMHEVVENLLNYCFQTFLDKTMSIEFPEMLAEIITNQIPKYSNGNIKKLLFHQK
# Sequence of Alpha-galactosidase (Coffea arabica) (Q42656 whole entry, looked up): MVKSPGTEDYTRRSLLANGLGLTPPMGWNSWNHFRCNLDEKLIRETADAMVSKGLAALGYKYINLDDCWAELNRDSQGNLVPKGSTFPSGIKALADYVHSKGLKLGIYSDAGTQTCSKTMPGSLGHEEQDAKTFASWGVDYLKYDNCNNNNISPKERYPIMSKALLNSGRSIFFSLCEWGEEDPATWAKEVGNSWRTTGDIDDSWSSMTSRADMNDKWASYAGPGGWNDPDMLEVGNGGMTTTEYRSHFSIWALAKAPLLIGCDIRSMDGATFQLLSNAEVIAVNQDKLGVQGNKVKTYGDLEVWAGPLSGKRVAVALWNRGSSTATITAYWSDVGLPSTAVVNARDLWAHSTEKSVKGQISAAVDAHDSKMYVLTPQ
# Sequence of Muscarinic acetylcholine receptor M1 (Rattus norvegicus) (P08482 whole entry, looked up): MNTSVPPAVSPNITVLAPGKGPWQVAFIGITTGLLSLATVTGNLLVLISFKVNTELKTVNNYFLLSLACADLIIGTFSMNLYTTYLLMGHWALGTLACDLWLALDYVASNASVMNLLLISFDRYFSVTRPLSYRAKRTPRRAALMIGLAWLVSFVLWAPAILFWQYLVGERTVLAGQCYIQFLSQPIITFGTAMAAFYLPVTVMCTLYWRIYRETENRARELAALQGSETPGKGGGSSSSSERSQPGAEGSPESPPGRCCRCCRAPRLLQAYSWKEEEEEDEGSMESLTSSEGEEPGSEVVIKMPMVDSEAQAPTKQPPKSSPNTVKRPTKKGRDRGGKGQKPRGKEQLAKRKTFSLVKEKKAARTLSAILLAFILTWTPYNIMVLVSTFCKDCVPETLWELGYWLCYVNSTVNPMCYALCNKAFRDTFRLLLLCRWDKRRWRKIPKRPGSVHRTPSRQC
# Sequence of 3',5'-cyclic-AMP phosphodiesterase 4B (Homo sapiens) (Q07343 whole entry, looked up): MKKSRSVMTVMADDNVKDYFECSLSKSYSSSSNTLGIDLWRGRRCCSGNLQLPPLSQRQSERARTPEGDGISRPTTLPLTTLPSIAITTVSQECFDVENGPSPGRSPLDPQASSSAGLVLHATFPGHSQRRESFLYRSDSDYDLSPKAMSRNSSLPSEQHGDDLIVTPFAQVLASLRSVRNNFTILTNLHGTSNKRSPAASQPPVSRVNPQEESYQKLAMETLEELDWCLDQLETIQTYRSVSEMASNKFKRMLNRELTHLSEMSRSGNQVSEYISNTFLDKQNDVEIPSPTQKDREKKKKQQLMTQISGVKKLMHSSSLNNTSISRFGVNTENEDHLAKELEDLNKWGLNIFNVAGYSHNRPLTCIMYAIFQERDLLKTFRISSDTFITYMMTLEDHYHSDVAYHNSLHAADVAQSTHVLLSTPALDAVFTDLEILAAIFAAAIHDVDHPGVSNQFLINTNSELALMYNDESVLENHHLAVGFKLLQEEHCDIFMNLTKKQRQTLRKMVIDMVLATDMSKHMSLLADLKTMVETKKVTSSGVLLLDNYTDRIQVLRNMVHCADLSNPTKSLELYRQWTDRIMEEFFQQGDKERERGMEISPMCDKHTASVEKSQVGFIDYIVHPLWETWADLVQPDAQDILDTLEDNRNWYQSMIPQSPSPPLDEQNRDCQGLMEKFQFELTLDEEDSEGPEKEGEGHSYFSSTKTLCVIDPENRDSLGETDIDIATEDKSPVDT
# Sequence of Guanine nucleotide-binding protein G(i) subunit alpha-1 (Homo sapiens) (P63096 whole entry, looked up): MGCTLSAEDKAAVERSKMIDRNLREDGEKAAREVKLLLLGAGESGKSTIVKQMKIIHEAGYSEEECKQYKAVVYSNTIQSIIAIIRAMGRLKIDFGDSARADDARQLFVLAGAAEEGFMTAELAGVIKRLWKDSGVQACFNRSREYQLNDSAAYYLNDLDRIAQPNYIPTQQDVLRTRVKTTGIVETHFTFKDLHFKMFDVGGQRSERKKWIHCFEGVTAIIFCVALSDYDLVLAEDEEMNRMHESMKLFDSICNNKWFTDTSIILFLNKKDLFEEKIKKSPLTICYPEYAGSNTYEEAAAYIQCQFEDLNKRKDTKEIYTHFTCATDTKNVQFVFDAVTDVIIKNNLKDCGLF
# Sequence of DNA dC->dU-editing enzyme APOBEC-3G (Homo sapiens) (Q9HC16 whole entry, looked up): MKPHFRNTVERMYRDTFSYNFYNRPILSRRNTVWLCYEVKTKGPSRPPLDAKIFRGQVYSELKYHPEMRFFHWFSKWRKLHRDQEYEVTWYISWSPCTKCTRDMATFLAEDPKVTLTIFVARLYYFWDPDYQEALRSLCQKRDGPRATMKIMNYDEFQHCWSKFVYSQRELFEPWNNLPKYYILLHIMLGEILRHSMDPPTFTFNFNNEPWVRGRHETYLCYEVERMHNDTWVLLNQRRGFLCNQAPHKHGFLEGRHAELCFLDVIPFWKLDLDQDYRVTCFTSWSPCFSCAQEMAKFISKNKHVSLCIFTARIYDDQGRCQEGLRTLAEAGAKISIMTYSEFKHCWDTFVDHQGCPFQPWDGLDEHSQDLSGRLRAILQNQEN
# Sequence of Cytochrome P450 2D6 (Homo sapiens) (P10635 whole entry, looked up): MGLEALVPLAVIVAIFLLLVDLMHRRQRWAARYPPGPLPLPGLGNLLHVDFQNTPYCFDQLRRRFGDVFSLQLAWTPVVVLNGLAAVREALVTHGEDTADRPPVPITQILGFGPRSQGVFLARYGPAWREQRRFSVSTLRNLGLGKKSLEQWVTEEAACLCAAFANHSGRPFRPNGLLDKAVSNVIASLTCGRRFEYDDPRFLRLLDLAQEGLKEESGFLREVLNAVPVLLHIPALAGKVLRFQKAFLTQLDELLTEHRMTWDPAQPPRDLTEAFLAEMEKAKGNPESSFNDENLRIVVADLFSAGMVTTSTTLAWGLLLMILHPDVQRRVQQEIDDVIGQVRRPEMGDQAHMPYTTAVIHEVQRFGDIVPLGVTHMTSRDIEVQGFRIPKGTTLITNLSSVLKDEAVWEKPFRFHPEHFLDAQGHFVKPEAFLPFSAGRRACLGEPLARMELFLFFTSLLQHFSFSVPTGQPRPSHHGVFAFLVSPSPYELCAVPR
# Sequence of Pyruvate kinase (Leishmania mexicana) (Q27686 2-499 E452W): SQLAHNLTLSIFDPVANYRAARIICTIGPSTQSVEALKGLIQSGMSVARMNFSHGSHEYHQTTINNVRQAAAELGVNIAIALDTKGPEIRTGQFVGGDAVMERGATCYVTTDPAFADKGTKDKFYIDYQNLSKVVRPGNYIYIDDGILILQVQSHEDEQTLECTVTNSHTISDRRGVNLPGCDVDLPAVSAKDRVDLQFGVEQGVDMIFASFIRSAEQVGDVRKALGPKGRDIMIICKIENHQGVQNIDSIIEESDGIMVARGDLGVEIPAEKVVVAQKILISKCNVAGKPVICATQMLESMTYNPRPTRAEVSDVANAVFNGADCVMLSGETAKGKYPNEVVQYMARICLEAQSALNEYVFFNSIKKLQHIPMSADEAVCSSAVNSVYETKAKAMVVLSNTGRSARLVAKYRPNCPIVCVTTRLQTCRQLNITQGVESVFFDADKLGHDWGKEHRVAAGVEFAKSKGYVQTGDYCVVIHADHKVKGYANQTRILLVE
# Sequence of Cytochrome P450 3A4 (Homo sapiens) (P08684 whole entry, looked up): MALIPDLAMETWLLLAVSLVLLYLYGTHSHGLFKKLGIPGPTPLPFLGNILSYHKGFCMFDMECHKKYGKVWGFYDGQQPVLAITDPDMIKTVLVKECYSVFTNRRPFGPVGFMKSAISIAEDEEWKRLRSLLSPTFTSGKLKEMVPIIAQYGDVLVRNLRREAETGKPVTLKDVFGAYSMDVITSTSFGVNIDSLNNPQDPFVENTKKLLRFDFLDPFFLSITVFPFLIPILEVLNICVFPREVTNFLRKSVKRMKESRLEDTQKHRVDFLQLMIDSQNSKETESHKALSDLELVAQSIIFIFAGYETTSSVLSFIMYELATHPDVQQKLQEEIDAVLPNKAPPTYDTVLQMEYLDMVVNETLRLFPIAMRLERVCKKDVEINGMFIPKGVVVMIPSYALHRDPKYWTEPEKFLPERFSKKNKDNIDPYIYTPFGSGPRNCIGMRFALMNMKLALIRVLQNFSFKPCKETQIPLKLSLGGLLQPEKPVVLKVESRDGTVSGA
smiles,measurement,setting,value
CN1C(=O)CCS(=O)(=O)[C@H]1c1ccc(Cl)cc1,outcome,[1],inactive
same,"activity change, negative = inhibition",[2],2.77% (inactive)
same,outcome,[3],inactive
same,Potency,[4],> 46 µM (inactive)
same,Potency,[5],> 46 µM (inactive)
same,outcome,[6],inactive
same,Potency,[7],inactive
same,outcome,[8],inactive
same,Potency,[9],inactive
same,Potency,[10],inactive
same,Potency,[11],inactive
same,outcome,[12],inactive
same,outcome,[13],inactive
same,Potency,[14],inactive
same,Potency,[15],inactive
same,outcome,[16],inactive
same,outcome,[17],inactive
same,outcome,[18],inactive
same,outcome,[19],inactive
same,outcome,[20],inactive
same,"activity change, negative = inhibition",[21]; at 57.5 µM (top of the series),-2.49% (inactive)
same,max response,[21]; measured here: cell count channel max response,-1.62%
same,max response,[21]; measured here: lipid channel max response,2.79%
same,Potency,[22],inactive
same,Potency,[23],inactive
same,Potency,[24],inactive
